The campaign covered roughly 370,000 compounds. About 3,800 (1%) were called active. The full list was thinned out, with actives kept by preference. Values without a mark were called inactive. Cut-off read from the data, not from the text of the source: active = activation above about 7.8%; inactive = the rest.
Test: SMARCA2 (BRM) function activators, primary screen, cell-based, luminescence, high throughput (AID 652017);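 note: 0% = vehicle wells and 100% = reference activator wells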
Details: MG213 cells, MMTV-luciferase reporter, dexamethasone, overnight; at 9.1 µM; active compounds read high

| SMILES | activation |
| --- | --- |
| COP(=O)(Sc1ccccc1)C(Cc1ccccc1)NC(=O)OCc1ccccc1 (stereo not given) | 0.4% |
| COc1ccc2c(c1)NP(=S)(c1ccccc1)N2 (stereo not given) | 0.4% |
| O=C(N/N=C/c1c(O)n(C2CC2)c(=S)[nH]c1=O)c1ccccc1 | 5.22% |
| O=C(N/N=C/c1c(O)n(C2CC2)c(=S)[nH]c1=O)c1ccccc1Cl | 1.16% |
| NCC(O)c1ccc(O)cc1 (stereo not given) | -0.14% |
| O=C(N/N=C/c1c(O)n(Cc2ccccc2)c(=O)[nH]c1=O)c1ccccc1 | 8.1% (active) |
| O=C1CC(=O)N(Cc2ccccc2)C(=O)N1CCCCCCN1C(=O)CC(=O)N(Cc2ccccc2)C1=O | 1.8% |
| Cc1ccccc1CCC[C@@H](CC1CCCCC1)CN(C)C(=O)Oc1ccccc1 | 0.55% |
| COc1cccc(C(=O)N2C[C@H]3C[C@@H](C2)c2cccc(=O)n2C3)c1 | 0.48% |
| Cc1cc(C)c2c(c1)NP(=S)(c1ccccc1)N2 (stereo not given) | 9.88% (active) |
